From PubChem BioAssay (EPA / NIEHS)
Records with an inconclusive call do not appear. The source made the active and inactive calls. Rule for the calls: active = hit-call score of the fitted dose curve at least 0.9, where 1 is the maximum; inconclusive = response in the unintended direction; inactive = score below 0.9.

Each compound was assayed against Retinoic acid receptor alpha (Homo sapiens) (UniProt P10276) (assay: ATG_RARa_TRANS: Attagene TRANS-FACTORIAL HepG2 Assay for human Retinoic Acid Receptor alpha (RARa) (AID 2283005);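 for AC50: potency for increased reporter signal meaning RARa activation over DMSO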).
Retinoic acid receptor alpha (Homo sapiens), sequence (P10276 whole entry, looked up): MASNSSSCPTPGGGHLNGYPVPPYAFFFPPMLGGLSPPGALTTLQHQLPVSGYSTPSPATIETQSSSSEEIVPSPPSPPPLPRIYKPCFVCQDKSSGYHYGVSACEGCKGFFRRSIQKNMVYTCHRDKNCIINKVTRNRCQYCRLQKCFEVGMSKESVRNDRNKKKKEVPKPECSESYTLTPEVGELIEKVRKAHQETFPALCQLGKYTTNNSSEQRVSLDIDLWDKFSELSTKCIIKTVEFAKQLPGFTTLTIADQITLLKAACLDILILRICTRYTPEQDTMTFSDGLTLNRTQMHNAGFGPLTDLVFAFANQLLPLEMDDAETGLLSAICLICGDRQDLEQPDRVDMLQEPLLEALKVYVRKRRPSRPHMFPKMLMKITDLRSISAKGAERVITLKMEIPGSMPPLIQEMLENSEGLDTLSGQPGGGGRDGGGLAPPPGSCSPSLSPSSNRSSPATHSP
Description: ATG_TRANS is a cell-based, multiplexed-readout assay that uses HepG2, a human liver cell line, with measurements taken at 24 hours after chemical dosing in a 24-well plate.ATG_RARa_TRANS is one of 30 assay component(s) measured or calculated from the ATG_TRANS assay. It is designed to make measurements of mRNA induction, a form of inducible reporter, as detected with fluorescence intensity signals by Reverse transcription polymerase chain reaction (RT-PCR) and Capillary electrophoresis technology.Data from the assay component ATG_RARa_TRANS was analyzed into 1 assay endpoint. This assay endpoint, ATG_RARa_TRANS, was analyzed in the positive analysis fitting direction relative to DMSO as the negative control and baseline of activity. Using a type of inducible reporter, measures of mRNA for gain-of-signal activity can be used to understand the reporter gene at the transcription factor-level as they relate to the gene RARA. Furthermore, this assay endpoint can be referred to as a primary readout, because this assay has produced multiple assay endpoints where this one serves a reporter gene function. To generalize the intended target to other relatable targets, this assay endpoint is annotated to the nuclear receptor intended target family, where the subfamily is non-steroidal.
Human liver HepG2 cells are transiently transfected with multiple reporter transcription units (MRTUs) in 6-well plates using FuGene 6 reagent (Roche; 3 ml FuGene/1 mg DNA). The MRTU constructs are regulated by a cis-regulating element (promoter). […] A major difference between the CIS and TRANS system is that in CIS activities of endogenous TFs are measured, whereas the TRANS assay evaluates changes in activities of exogenous, chimeric NR-Gal4 proteins. […] At the end of 24 hour incubation, total RNA was isolated using TriZol reagent (Invitrogen). The isolated RNA is then reverse-transcribed using oligo(dT) primer and Mo-MLV reverse transcriptase (Invitrogen) with DNAse I (Ambion) treatment for 30 min. The one-tenth of the produced cDNA was amplified by PCR using Taq DNA polymerase (Invitrogen) and two reporter sequence-specific primers. The PCR products were fluorescently labeled by primer extension with 6-arboxyfluorescein (6-FAM) 5'-labeled reporter sequence-specific primer (2 min at 95 C, 20 s at 68 C and 10 min at 72 C) and these products were digested with 5U of HpaI (New England Biolabs) for 2h at 37 C. The fragments were purified using Qiaquick PCR columns (Qiagen), analyzed on an ABI 3130xL genetic analyzer (Applied Biosystems) with peak positions identified by using a set of X-rhodamine (ROX)-labeled MapMarker1000 molecular weight standards (BioVentures). The raw capillary electrophoresis data was processed using Attagraph software (Attagene).
`CC(C)CP(=S)(S)CC(C)C` was tested, and the outcome was “inactive”. For `CC(C)=CC1C(C(=O)OCc2cccc(Oc3ccccc3)c2)C1(C)C` (stereo not given), the outcome was “inactive”. `C=CCOC(N)=O` was tested, and the outcome was “inactive”. With `CC(C)[N+](=O)[O-]` the outcome was “inactive”. With `CC(c1ccccc1)(c1ccc(O)cc1)c1ccc(O)cc1` the outcome was “inactive”. `Cc1cc(C(F)(C(F)(F)F)C(F)(F)F)ccc1NC(=O)c1cccc(I)c1C(=O)NC(C)(C)CS(C)(=O)=O` was tested, and the outcome was “inactive”. In the case of `CN(CCCC(O)c1cccnc1)N=O` (stereo not given), the outcome is reported as “inactive”. `CN(C)c1ccc(N=O)cc1` was tested, and the outcome was “inactive”. `C[C@]12CC[C@@H](O)C[C@@H]1CC[C@@H]1[C@@H]2CC[C@]2(C)C(=O)CC[C@@H]12` was tested, and the outcome was “inactive”. With `CC(C)[C@@H](Nc1ccc(C(F)(F)F)cc1Cl)C(=O)OC(C#N)c1cccc(Oc2ccccc2)c1` (stereo not given in full) the outcome was “inactive”. In the case of `COC(F)(C(F)(F)C(F)(F)F)C(F)(C(F)(F)F)C(F)(F)F` (stereo not given), the outcome is reported as “inactive”. `Oc1c(Br)cc(Br)cc1Br` was tested, and the outcome was “inactive”. `N#Cc1ccccc1Cl` was tested, and the outcome was “inactive”. With `CCC[N+](CCC)(CCC)CCC` the outcome was “inactive”. For `OC[C@@H](O)[C@H]1O[C@@H]2O[C@H](C(Cl)(Cl)Cl)O[C@@H]2[C@H]1O`, the outcome was “inactive”. In the case of `OC(Cc1ccccc1Cl)(Cn1cncn1)C1(Cl)CC1` (stereo not given), the outcome is reported as “inactive”. In the case of `NC(=O)CCl`, the outcome is reported as “inactive”. For `CCCCN(CCCC)C(=S)[S-].CCCCN(CCCC)C(=S)[S-].[Ni+2]`, the outcome was “inactive”. For `Brc1ccc(Br)cc1`, the outcome was “inactive”. With `O=S1OC[C@@H]2[C@H](CO1)[C@]1(Cl)C(Cl)=C(Cl)[C@@]2(Cl)C1(Cl)Cl` (stereo not given in full) the outcome was “inactive”. With `Cc1cc(Cl)ccc1OCCCC(=O)O` the outcome was “inactive”. In the case of `CCN(CCO)CCO`, the outcome is reported as “inactive”. With `CCNc1nc(NCC)nc(SC)n1` the outcome was “inactive”. With `C=CC(F)(C(F)(F)F)C(F)(F)C(F)(F)F` (stereo not given) the outcome was “inactive”. In the case of `CC(C)CC(C)(c1ccc(O)cc1)c1ccc(O)cc1`, the outcome is reported as “inactive”. In the case of `C=CC(Cl)CCl` (stereo not given), the outcome is reported as “inactive”. For `CCOC(=O)c1ccccc1S(=O)(=O)NC(=O)Nc1nc(Cl)cc(OC)n1`, the outcome was “inactive”. With `O=C(Nc1ccc(Br)cc1)c1cc(Br)cc(Br)c1O` the outcome was “inactive”. For `CC(C)(c1ccc(O)c(-c2ccccc2)c1)c1ccc(O)c(-c2ccccc2)c1`, the outcome was “inactive”. In the case of `CN(C)CCN(C)C`, the outcome is reported as “inactive”. With `Cc1c([N+](=O)[O-])c(C)c([N+](=O)[O-])c(C(C)(C)C)c1[N+](=O)[O-]` the outcome was “inactive”. `N#Cc1ccncc1` was tested, and the outcome was “inactive”. In the case of `CCOP(=O)(OCC)SCCSCC`, the outcome is reported as “inactive”. For `O=C(NC(=O)c1c(F)cccc1F)Nc1cc(Cl)c(F)c(Cl)c1F`, the outcome was “inactive”. With `CC(C)(C)c1cc([N+](=O)[O-])cc(C(C)(C)C)c1O` the AC50 was 2.37 µM (active). With `CCOCn1c(-c2ccc(Cl)cc2)c(C#N)c(Br)c1C(F)(F)F` the outcome was “inactive”. In the case of `CCCCCCCCCCCCCl`, the outcome is reported as “inactive”. `C=CCCl` was tested, and the outcome was “inactive”. For `N#Cc1ccccc1N`, the outcome was “inactive”. With `Brc1c(Br)c(Br)c(Oc2c(Br)c(Br)c(Br)c(Br)c2Br)c(Br)c1Br` the outcome was “inactive”.
